Test [1] in a line: qHTS assay for small molecule agonists of the p53 signaling pathway (AID 651631; calls by dose curve; also: nearly all actives have a fitted effect of over 15% in size; also: potency is read from the fitted curve at half-maximal effect). Put shortly:
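HCT-116 cells carrying a stable p53 response element–beta-lactamase reporter were plated, rested 5 h at 37 °C, then exposed to compound in DMSO for 16 h at 37 °C; reporter activity was read as FRET substrate fluorescence after 2 h at room temperature.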

A short description of test [2]: qHTS assay for small molecules that induce genotoxicity in human embryonic kidney cells expressing luciferase-tagged ATAD5 (AID 651632). Also: nearly all actives have a fitted effect of over 15% in size. A digest of the protocol:
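Test compounds were delivered by pin tool onto HEK293T reporter cells (2,000/well) expressing ATAD5 fused to luciferase. After 16 hr at 37C, 5% CO2, Amplite was added for 30 min at room temperature and luminescence was measured.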

Test [3] is described as follows: qHTS assay for small molecule agonists of the p53 signaling pathway - cell viability (AID 651633; calls by dose curve; also: nearly all actives have a fitted effect of over 30% in size; also: potency is read from the fitted curve at half-maximal effect). A digest of the protocol:
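Viability counter-read: CellTiter-Glo luminescence (30 min, room temperature) in the same p53RE-bla plates. These plates had been exposed to compounds for 16 h at 37 C.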

Test [4] is described as follows: qHTS assay for small molecules that induce genotoxicity in human embryonic kidney cells expressing luciferase-tagged ATAD5 - cell viability (AID 651634; calls by dose curve; also: nearly all actives have a fitted effect of over 25% in size). A digest of the protocol:
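Quantitative high-throughput format. HEK293T cells expressing ATAD5 fused to luciferase were plated at 2,000 cells/well and treated 15.5 hr with compound versus DMSO. Viability was determined by fluorescent live-cell protease substrate, 30 min at 37C.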

Test [5] is described as follows: qHTS assay for small molecule disruptors of the mitochondrial membrane potential - cell viability (AID 720634; calls by dose curve;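 also: human HepG2 liver cancer cells; series mostly up to about 83 µM; nearly all actives have a fitted effect of over 20% in size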). A digest of the protocol: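 Same-well counter-screen: following the MMP dye addition, CellTiter-Glo was added to 1 hr compound-treated HepG2 cells and luminescence read after 30 min at room temperature.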
A short description of test [6]: qHTS assay for small molecule disruptors of the mitochondrial membrane potential (AID 720635). A digest of the protocol: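 Mitochondrial membrane potential tracked with Mito-MPS dye, red aggregates (ex 540/em 590 nm) against green monomers (ex 490/em 535 nm). Compound treatment 1 hr at 37C, dye 30 min in HepG2.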
Test [7] is described as follows: qHTS assay to test for compound auto fluorescence at 590 nm (red) in HepG2 cells (AID 720674). Put shortly: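 1 hr compound incubation on HepG2 cells, 37 C, 5% CO2; plate read ex 540 nm / em 590 nm; intensities reported as Rose Bengal sodium equivalents.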
Test [8] in a line: qHTS assay to test for compound auto fluorescence at 535 nm (green) in HepG2 cells (AID 720675).
The nature of test [9]: qHTS assay to test for compound auto fluorescence at 460 nm (blue) in HEK293 cells (AID 720678). A digest of the protocol:
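Intrinsic compound fluorescence is recorded in live HEK293 cultures after overnight incubation at 37C, 5% CO2, using excitation 405 nm and emission 460 nm. Values are referenced to triamterene.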

Test [10] can be described thus: qHTS assay to test for compound auto fluorescence at 590 nm (red) in HEK293 cells (AID 720679). A digest of the protocol:
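Red autofluorescence, HEK293 cells: 2,000 cells/well; attach 4-5 hr 37C; add 23 nL cpd or DMSO; incubate o/n 37C 5% CO2; read Ex540/Em590; Rose Bengal sodium reference.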

Values without a mark were called inactive. Records with an inconclusive call do not appear. Calls of active or inactive are those of the source. Unless noted, calls follow the shape of the dose curve; as a rule, active = well fitted curve in the direction sought with a large enough effect in the repeat runs; inconclusive = weak or mixed curves; inactive = no such curve, though single readings can be large; an effect the other way counts as inactive or inconclusive.
% is scaled to controls: 0 for no effect and ±100 for the full control effect.

`O[C@@H]([C@H](O)[C@H](O)CBr)[C@H](O)CBr`: the Potency result in test [1], in test [2], in test [3], in test [4], in test [5] and in [6] was “inactive” each time. The Potency entry in test [7], in [8], in test [9] and in test [10] was “inactive” each time.
As for `CCCCOC(=O)CC`, the Potency entry in test [1], in [2], in test [3], in test [4], in [5] and in [6] was “inactive” throughout. In addition, the Potency entry in test [7], in test [8], in [9] and in [10] was “inactive” each time.
As to `CCO[Si](OCC)(OCC)OCC`, the Potency entry in [1], in [2], in test [3], in test [4], in test [5] and in test [7] was “inactive” throughout. In addition, the Potency entry in test [8], in test [9] and in test [10] was “inactive” in each case.
Turning to `CCC(C)(CCC(C)C)C(=O)[O][Sn]([CH3])([CH3])[O]C(=O)C(C)(CC)CCC(C)C` (configuration not stated), the Potency entry in [1], in [2], in test [3], in test [4], in test [5] and in test [7] was “inactive” each time. The Potency entry in test [8], in test [9] and in [10] was “inactive” in each case.
Consider `CC(=O)OCC=C(C)C`, for which the Potency entry in [1], in [2], in test [3], in [4], in [5] and in [6] was “inactive” each time. Moreover, the Potency entry in test [7], in [8], in test [9] and in test [10] was “inactive” in each case.
For `CCCCCCCC`, the Potency entry in test [1], in test [2], in test [3], in test [4], in [5] and in test [7] was “inactive” throughout. Further, the Potency result in [8], in test [9] and in test [10] was “inactive” in each case.
In the case of `Nc1ccc(C(=O)O)c(O)c1`, the Potency result in test [1], in test [2], in test [3], in test [4], in test [5] and in test [6] was “inactive” throughout. Moreover, the Potency entry in test [7], in [8], in [9] and in test [10] was “inactive” in each case.
With `Cc1nc(-c2ccc(Cl)cc2)oc1COC(C)(C)C(=O)O`, the Potency entry in test [1], in test [2], in test [3], in test [4], in test [5] and in [6] was “inactive” in each case. The Potency result in test [7], in test [8], in [9] and in test [10] was “inactive” each time.
For the molecule `O=[N+]([O-])c1cccc(C(F)(F)F)c1`, the Potency entry in test [1], in test [2], in [3], in [4], in test [5] and in [7] was “inactive” each time. Besides, the Potency entry in [8], in test [9] and in test [10] was “inactive” in each case.
For `COc1ccc(NC(=O)CC(C)=O)cc1`, the Potency entry in test [1], in [2], in [3], in test [4], in [5] and in test [7] was “inactive” in each case. The Potency entry in [8], in [9] and in [10] was “inactive” in each case.
Take `[Cl][Pt-2]([Cl])([Cl])[Cl]`: the Potency entry in [1], in test [2], in [3], in test [4], in [5] and in test [7] was “inactive” in each case. Besides, the Potency entry in [8], in test [9] and in test [10] was “inactive” in each case.
As for `Cc1cc(C(C)(C)C)cc(C)c1CC1=NCCN1`, the Potency result in test [1], in test [2], in test [3], in test [4] and in test [5] was “inactive” throughout. Further, the fluorescence, relative to Rose Bengal in [7] was 0.379% [at 18.6 µM]. Besides, the fluorescence, % of fluorescein control in [8] was 0.0648% [at 18.6 µM]. The fluorescence, % of triamterene in [9] was -0.0052% [at 18.6 µM]. Moreover, the fluorescence, % of fluorescent control in test [10] was 0.279% [at 18.6 µM].
As for `COCCOc1cc2cc(C(=O)NC3CCN(C(C)C)CC3)n(CC(=O)Nc3ccc(Cl)cn3)c2cn1`, the Potency result in [1], in test [2], in [3], in test [4], in test [5] and in [6] was “inactive” each time. Also, the Potency entry in [7], in test [8], in [9] and in test [10] was “inactive” each time.
Take `CCCCCCCC/C=C\CCCCCCCCN`: the Potency entry in test [1], in test [2], in test [3], in test [4], in test [5] and in test [6] was “inactive” each time. The Potency result in test [7], in [8], in test [9] and in test [10] was “inactive” throughout.
With `CCCCCCCCCCCCCC[N+](C)(C)C`, the Potency in test [1] is 21.1 µM (active); in test [3], 26.6 µM (active). Moreover, the Potency result in [2], in test [4], in test [5], in [8], in test [9] and in test [10] was “inactive” throughout.
With `CCCCCCC1CCCC(=O)O1` (configuration not stated), the Potency entry in test [1], in test [2], in [3], in [4], in test [5] and in [8] was “inactive” each time. For the same molecule, the Potency entry in test [9] and in [10] was “inactive” each time.
Regarding `O=C(/C=C/c1ccc(O)c(O)c1)O[C@@H](C(=O)O)[C@@H](OC(=O)/C=C/c1ccc(O)c(O)c1)C(=O)O`, the Potency result in test [1], in test [2], in test [3], in [4], in [5] and in [7] was “inactive” throughout. In addition, the Potency entry in test [8], in test [9] and in [10] was “inactive” in each case.
For the molecule `CC/C=C\CCCCCO`, the Potency entry in [1], in test [2], in test [4], in test [5], in test [6] and in [7] was “inactive” throughout. The Potency entry in test [8], in test [9] and in test [10] was “inactive” throughout.
For `C[C@@H](O)[C@H](N)C(=O)O`, the Potency entry in test [1], in [2], in [3], in test [4], in test [7] and in [8] was “inactive” throughout. For the same molecule, the Potency result in test [9] and in test [10] was “inactive” each time.
For the molecule `CCOC(=O)NNc1ccc(N(CC)CC(C)O)nn1` (configuration not stated), the Potency result in test [1], in [2], in [3], in [4], in test [5] and in test [8] was “inactive” throughout. Besides, the Potency result in test [9] and in [10] was “inactive” each time.
Consider `CCC(CC)(CC(=O)Nc1cccc(/C=C/c2nc(C3CCC3)cs2)c1)C(=O)O`, for which the Potency entry in test [1], in test [2], in test [3], in test [4], in [5] and in test [8] was “inactive” in each case. The Potency entry in test [9] and in [10] was “inactive” each time.
Turning to `CC1=Nc2ccccc2C1(C)C`, the Potency result in [1], in [2], in test [3], in test [4], in test [5] and in test [8] was “inactive” throughout. In addition, the Potency entry in test [9] and in test [10] was “inactive” in each case.
`CCCC(=O)OCCc1ccccc1`: the Potency result in test [1], in test [2], in [3], in test [5], in [6] and in [7] was “inactive” throughout. Also, the Potency result in test [8], in [9] and in [10] was “inactive” each time.
In the case of `CCCCN(CCCC)CC(O)c1cc(Cl)cc2c1-c1ccc(Cl)cc1/C2=C/c1ccc(Cl)cc1` (configuration not stated), the Potency result in test [1], in [2], in test [3], in [4], in [5] and in [7] was “inactive” throughout. Moreover, the Potency result in test [8], in [9] and in test [10] was “inactive” in each case.

These data come from PubChem BioAssay (Tox21).
